Measured values: the OligoGym collection
Note: reference of the scale not given here.

These sequences were tested against NXF5 (assay: pooled miR-30 sensor sort-seq; sequence = guide strand). Settings: shRNA.
TACAGTTTGTTGTTGCACAAGT was tested, and the sensor-assay potency score (higher = more potent) was -0.398. ATTTCTTTCAGTGATCTTCAGG was tested, and the sensor-assay potency score (higher = more potent) was -1.08. TTACATAGGCAGACTGGTCCGA was tested, and the sensor-assay potency score (higher = more potent) was 0.61.

What follows are sequences tested against OAS3 in the same assay as above. Settings: shRNA.
TTGAACTGGGAGTCCTTCCCGC showed a sensor-assay potency score (higher = more potent) of -0.289. Work on TTTGTTCTGAGCCGCAACCTGG yielded a sensor-assay potency score (higher = more potent) of -1.14. TGTAGCTCTGTGAAGCAGGTGG showed a sensor-assay potency score (higher = more potent) of 0.189. With TTCAACATCACAGCCATCCCTT the sensor-assay potency score (higher = more potent) was -0.469. For TAGACTTGAGAGCTGGGCCTGG, the sensor-assay potency score (higher = more potent) was -0.478. TTCAGAATCACAGCCACCCTTG showed a sensor-assay potency score (higher = more potent) of -0.336. TACCAGTGCTTCACCAGCCGGA gave a sensor-assay potency score (higher = more potent) of -0.364. In the case of TTGACCGTCCAGTAGACACAGA, the sensor-assay potency score (higher = more potent) is reported as -0.525. TTGTAGTCCGTGAAGCAGTTGA showed a sensor-assay potency score (higher = more potent) of -0.0592. In the case of TAGGCTGAAAGCATCCTTCTTA, the sensor-assay potency score (higher = more potent) is reported as 0.0263. Work on TTTGGTGCCAGAACTGAGCTGC yielded a sensor-assay potency score (higher = more potent) of 0.736. TTCTCTACGAACTCCTTCCGCG was tested, and the sensor-assay potency score (higher = more potent) was -0.635.

Each sequence was assayed against OCA2 in the same assay as above. Settings: shRNA.
For TTGTTCTCCAACATATTCTATT, the sensor-assay potency score (higher = more potent) was -1.21. Sequence TTATAAAGCTTTCTGTTCCAGT has a sensor-assay potency score (higher = more potent) of -0.265. For TTGTCTTGGATCAAGGTTGAGC, the sensor-assay potency score (higher = more potent) was -0.397. TAGCAGGTATCTTCGCTCCCAG showed a sensor-assay potency score (higher = more potent) of -0.952. TAACACATCCCAACAGTGCAGG showed a sensor-assay potency score (higher = more potent) of -0.397. With TTTTCTTCTTCAAACAGTGGGG the sensor-assay potency score (higher = more potent) was -0.306. For TTGAGCACCTCACACAACCTTA, the sensor-assay potency score (higher = more potent) was -0.642. TTCAGTTCAACAATCTCACTGG was tested, and the sensor-assay potency score (higher = more potent) was 0.691. For AACAGTGCAGGACACAACCATC, the sensor-assay potency score (higher = more potent) was -1.7. Sequence TTTGTGAAGATCACTTCTGCAA has a sensor-assay potency score (higher = more potent) of 0.623. With TTTGTTCTCCAACATATTCTAT the sensor-assay potency score (higher = more potent) was -1.25.

The sequences below were run against OCLM in the same assay as above. Settings: shRNA.
Work on ATAGAAGAGTATACTAATGTGT yielded a sensor-assay potency score (higher = more potent) of -0.144. In the case of ACTAATGTGTCTGCTAAGGTAA, the sensor-assay potency score (higher = more potent) is reported as -1.12. Work on TAGAAGAGTATACTAATGTGTC yielded a sensor-assay potency score (higher = more potent) of -0.0959. For AAGAGTATACTAATGTGTCTGC, the sensor-assay potency score (higher = more potent) was 0.0499. AATACCACTCTTATAAAGGATT was tested, and the sensor-assay potency score (higher = more potent) was -1.36. With TCTGCTAAGGTAAATCTTTAAC the sensor-assay potency score (higher = more potent) was -1.77. TATACTAATGTGTCTGCTAAGG gave a sensor-assay potency score (higher = more potent) of -1.53. For AAAGAATACCAGGATAGCCATA, the sensor-assay potency score (higher = more potent) was -1.76. TACTAATGTGTCTGCTAAGGTA showed a sensor-assay potency score (higher = more potent) of -0.482. In the case of TAATACCACTCTTATAAAGGAT, the sensor-assay potency score (higher = more potent) is reported as -0.68. In the case of TTTAAATAGAAGAGTATACTAA, the sensor-assay potency score (higher = more potent) is reported as -0.591. With TTAAATAGAAGAGTATACTAAT the sensor-assay potency score (higher = more potent) was -0.462.
